{
  "source": "paper PMC8222333",
  "about": "“AsCas12a ultra nuclease facilitates the rapid generation of therapeutic cell medicines”",
  "binders": {"B1": {"name": "GAGA (dsDNA)", "DNA 1": "GCTATCTAGTGCTCAGTACGCACTGGAGAAGGAAACTTCTGGCAGGACCAGGTCATGAGATCGGAAGAGCACACGTCTGAACTCCAGTCA", "DNA 2": "TGACTGGAGTTCAGACGTGTGCTCTTCCGATCTCATGACCTGGTCCTGCCAGAAGTTTCCTTCTCCAGTGCGTACTGAGCACTAGATAGC", "RNA": "AAUUUCUACUCUUGUAGAUAGGAAACUUCUGGCAGGACC"}, "B2": {"name": "GATA (dsDNA)", "DNA 1": "GCTATCTAGTGCTCAGTACGCACTGGATAAGGAAACTTCTGGCAGGACCAGGTCATGAGATCGGAAGAGCACACGTCTGAACTCCAGTCA", "DNA 2": "TGACTGGAGTTCAGACGTGTGCTCTTCCGATCTCATGACCTGGTCCTGCCAGAAGTTTCCTTATCCAGTGCGTACTGAGCACTAGATAGC", "RNA": "AAUUUCUACUCUUGUAGAUAGGAAACUUCUGGCAGGACC"}, "B3": {"name": "GATG (dsDNA)", "DNA 1": "GCTATCTAGTGCTCAGTACGCACTGGATGAGGAAACTTCTGGCAGGACCAGGTCATGAGATCGGAAGAGCACACGTCTGAACTCCAGTCA", "DNA 2": "TGACTGGAGTTCAGACGTGTGCTCTTCCGATCTCATGACCTGGTCCTGCCAGAAGTTTCCTCATCCAGTGCGTACTGAGCACTAGATAGC", "RNA": "AAUUUCUACUCUUGUAGAUAGGAAACUUCUGGCAGGACC"}, "B4": {"name": "GATT (dsDNA)", "DNA 1": "GCTATCTAGTGCTCAGTACGCACTGGATTAGGAAACTTCTGGCAGGACCAGGTCATGAGATCGGAAGAGCACACGTCTGAACTCCAGTCA", "DNA 2": "TGACTGGAGTTCAGACGTGTGCTCTTCCGATCTCATGACCTGGTCCTGCCAGAAGTTTCCTAATCCAGTGCGTACTGAGCACTAGATAGC", "RNA": "AAUUUCUACUCUUGUAGAUAGGAAACUUCUGGCAGGACC"}, "B5": {"name": "GCGA (dsDNA)", "DNA 1": "GCTATCTAGTGCTCAGTACGCACTGGCGAAGGAAACTTCTGGCAGGACCAGGTCATGAGATCGGAAGAGCACACGTCTGAACTCCAGTCA", "DNA 2": "TGACTGGAGTTCAGACGTGTGCTCTTCCGATCTCATGACCTGGTCCTGCCAGAAGTTTCCTTCGCCAGTGCGTACTGAGCACTAGATAGC", "RNA": "AAUUUCUACUCUUGUAGAUAGGAAACUUCUGGCAGGACC"}, "B6": {"name": "GCTA (dsDNA)", "DNA 1": "GCTATCTAGTGCTCAGTACGCACTGGCTAAGGAAACTTCTGGCAGGACCAGGTCATGAGATCGGAAGAGCACACGTCTGAACTCCAGTCA", "DNA 2": "TGACTGGAGTTCAGACGTGTGCTCTTCCGATCTCATGACCTGGTCCTGCCAGAAGTTTCCTTAGCCAGTGCGTACTGAGCACTAGATAGC", "RNA": "AAUUUCUACUCUUGUAGAUAGGAAACUUCUGGCAGGACC"}, "B7": {"name": "GCTC (dsDNA)", "DNA 1": "GCTATCTAGTGCTCAGTACGCACTGGCTCAGGAAACTTCTGGCAGGACCAGGTCATGAGATCGGAAGAGCACACGTCTGAACTCCAGTCA", "DNA 2": "TGACTGGAGTTCAGACGTGTGCTCTTCCGATCTCATGACCTGGTCCTGCCAGAAGTTTCCTGAGCCAGTGCGTACTGAGCACTAGATAGC", "RNA": "AAUUUCUACUCUUGUAGAUAGGAAACUUCUGGCAGGACC"}, "B8": {"name": "GCTG (dsDNA)", "DNA 1": "GCTATCTAGTGCTCAGTACGCACTGGCTGAGGAAACTTCTGGCAGGACCAGGTCATGAGATCGGAAGAGCACACGTCTGAACTCCAGTCA", "DNA 2": "TGACTGGAGTTCAGACGTGTGCTCTTCCGATCTCATGACCTGGTCCTGCCAGAAGTTTCCTCAGCCAGTGCGTACTGAGCACTAGATAGC", "RNA": "AAUUUCUACUCUUGUAGAUAGGAAACUUCUGGCAGGACC"}},
  "data": [
    {"molecular_target": "dAsCas12a Ultra (Acidaminococcus sp., UniProt U2UMQ6 1-1307, M537R;F870L;D908A;E993A;D1235A)", "experiment": "Spec-seq (native PAGE EMSA with sequencing of bound and unbound); 25 mM Tris-HCl pH 7.4, 150 mM KCl, 5 mM MgCl2, 10% glycerol, 1 mM DTT, 40 ng/uL salmon sperm DNA; 400 nM Cas12a, 480 nM crRNA, 50 nM library, 37 C 1 h; native PAGE at room temperature; high values mean tight binding", "settings": "protein: recombinant", "units": {"binding signal": "lnKA"}, "values": [
      {"binder": "B1", "binding signal": -8.96},
      {"binder": "B2", "binding signal": -8.53},
      {"binder": "B3", "binding signal": -8.85},
      {"binder": "B4", "binding signal": -8.92},
      {"binder": "B5", "binding signal": -8.91},
      {"binder": "B6", "binding signal": -6.83},
      {"binder": "B7", "binding signal": -6.65},
      {"binder": "B8", "binding signal": -7.49}
    ]},
    {"molecular_target": "dAsCas12a S542R (Acidaminococcus sp., UniProt U2UMQ6 1-1307, S542R;D908A;E993A;D1235A)", "experiment": "Spec-seq (native PAGE EMSA with sequencing of bound and unbound); 25 mM Tris-HCl pH 7.4, 150 mM KCl, 5 mM MgCl2, 10% glycerol, 1 mM DTT, 40 ng/uL salmon sperm DNA; 400 nM Cas12a, 480 nM crRNA, 50 nM library, 37 C 1 h; native PAGE at room temperature; high values mean tight binding;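 note: relative affinity from the bound to unbound sequence frequency ratio in Spec-seq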", "settings": "protein: recombinant", "units": {"binding signal": "lnKA"}, "values": [
      {"binder": "B1", "binding signal": -8.5},
      {"binder": "B2", "binding signal": -8.17},
      {"binder": "B3", "binding signal": -8.25},
      {"binder": "B4", "binding signal": -8.17},
      {"binder": "B5", "binding signal": -8.63},
      {"binder": "B6", "binding signal": -7.23},
      {"binder": "B7", "binding signal": -7.23},
      {"binder": "B8", "binding signal": -7.86}
    ]},
    {"molecular_target": "d-enCas12a (Acidaminococcus sp., UniProt U2UMQ6 1-1307, E174R;S542R;K548R;D908A;E993A;D1235A)", "experiment": "Spec-seq (native PAGE EMSA with sequencing of bound and unbound); 25 mM Tris-HCl pH 7.4, 150 mM KCl, 5 mM MgCl2, 10% glycerol, 1 mM DTT, 40 ng/uL salmon sperm DNA; 400 nM Cas12a, 480 nM crRNA, 50 nM library, 37 C 1 h; native PAGE at room temperature; high values mean tight binding;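 note: relative affinity from the bound to unbound sequence frequency ratio in Spec-seq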", "settings": "protein: recombinant", "units": {"binding signal": "lnKA"}, "values": [
      {"binder": "B1", "binding signal": -5.82},
      {"binder": "B2", "binding signal": -3.28},
      {"binder": "B3", "binding signal": -4.89},
      {"binder": "B4", "binding signal": -5.56},
      {"binder": "B5", "binding signal": -5.81},
      {"binder": "B6", "binding signal": -4.92},
      {"binder": "B7", "binding signal": -4.98},
      {"binder": "B8", "binding signal": -5.74}
    ]},
    {"molecular_target": "d-enCas12a-Ultra (Acidaminococcus sp., UniProt U2UMQ6 1-1307, E174R;S542R;K548R;M537R;F870L;D908A;E993A;D1235A)", "experiment": "Spec-seq (native PAGE EMSA with sequencing of bound and unbound); 25 mM Tris-HCl pH 7.4, 150 mM KCl, 5 mM MgCl2, 10% glycerol, 1 mM DTT, 40 ng/uL salmon sperm DNA; 400 nM Cas12a, 480 nM crRNA, 50 nM library, 37 C 1 h; native PAGE at room temperature; high values mean tight binding;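 note: relative affinity from the bound to unbound sequence frequency ratio in Spec-seq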", "settings": "protein: recombinant", "units": {"binding signal": "lnKA"}, "values": [
      {"binder": "B1", "binding signal": -3.42},
      {"binder": "B2", "binding signal": -1.2},
      {"binder": "B3", "binding signal": -2.56},
      {"binder": "B4", "binding signal": -3.21},
      {"binder": "B5", "binding signal": -3.46},
      {"binder": "B6", "binding signal": -1.62},
      {"binder": "B7", "binding signal": -1.57},
      {"binder": "B8", "binding signal": -2.73}
    ]},
    {"molecular_target": "dAsCas12a E174R (Acidaminococcus sp., UniProt U2UMQ6 1-1307, E174R;D908A;E993A;D1235A)", "experiment": "Spec-seq (native PAGE EMSA with sequencing of bound and unbound); 25 mM Tris-HCl pH 7.4, 150 mM KCl, 5 mM MgCl2, 10% glycerol, 1 mM DTT, 40 ng/uL salmon sperm DNA; 400 nM Cas12a, 480 nM crRNA, 50 nM library, 37 C 1 h; native PAGE at room temperature; high values mean tight binding;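 note: relative affinity from the bound to unbound sequence frequency ratio in Spec-seq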", "settings": "protein: recombinant", "units": {"binding signal": "lnKA"}, "values": [
      {"binder": "B2", "binding signal": -6.9},
      {"binder": "B3", "binding signal": -8.75},
      {"binder": "B4", "binding signal": -8.74},
      {"binder": "B6", "binding signal": -5.69},
      {"binder": "B7", "binding signal": -6.48},
      {"binder": "B8", "binding signal": -7.49}
    ]}
  ]
}
